Rab9 prom act: activates the Rab9 promoter; Huh7 Rab9 promoter-luciferase reporter, luminescence, 24 h; Potency, µM (highest dose often 9.22 µM), for the others: at the top dose activation, negative = inhibition, usual class: activators; actives 2.8% (n = 320,000); further: % of control where 0% means no effect; nearly all actives have a fitted effect of over 60% in size
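Luminescence read-out: Huh7 cells stably expressing Rab9-luciferase, treated 24 h with compound at 37 °C, then lysed with luciferase reagent for 10 min at ambient before reading.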
FLuc counter: inhibits or activates purified firefly luciferase, miR-21 counter-screen. purified FLuc, Km substrates, luminescence inhibition. Potency, µM (doses to about 57.5 µM), without a hit: at the highest dose activity change, negative = inhibition, most hits filed as inhibitors. actives 6.9% (n = 360,000). AID 588342;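 further: plate controls were vehicle for no effect and reference inhibitor for full effect; nearly all actives have a fitted effect of over 55% in size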
Target sequence (P08659 whole entry, looked up): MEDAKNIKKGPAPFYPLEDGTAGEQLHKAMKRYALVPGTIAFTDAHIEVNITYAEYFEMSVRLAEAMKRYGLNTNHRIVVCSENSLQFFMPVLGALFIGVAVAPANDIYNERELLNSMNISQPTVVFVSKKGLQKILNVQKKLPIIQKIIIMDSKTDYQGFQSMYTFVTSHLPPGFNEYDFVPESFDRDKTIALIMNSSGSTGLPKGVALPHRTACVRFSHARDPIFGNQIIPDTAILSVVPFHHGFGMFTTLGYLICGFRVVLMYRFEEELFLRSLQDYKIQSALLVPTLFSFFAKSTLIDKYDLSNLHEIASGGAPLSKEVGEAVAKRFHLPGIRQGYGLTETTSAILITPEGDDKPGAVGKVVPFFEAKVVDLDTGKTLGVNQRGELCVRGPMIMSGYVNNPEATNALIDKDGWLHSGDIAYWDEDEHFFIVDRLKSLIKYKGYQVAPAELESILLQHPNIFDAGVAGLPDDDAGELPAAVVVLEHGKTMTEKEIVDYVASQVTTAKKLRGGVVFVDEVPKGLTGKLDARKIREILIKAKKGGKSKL
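Purified P. pyralis luciferase, 10 nM final, with Km-level 10 uM D-luciferin and 10 uM ATP in 50 mM Tris acetate pH 7.5, 10 mM Mg acetate, 0.01% Tween-20, 0.05% BSA; 6-point qHTS titration about 60 µM downward; luminescence read.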
NPC1 promoter act: activators of NPC1 promoter. Huh7 NPC1 promoter luciferase reporter, 24 h. Potency, µM (series often up to 9.22 µM), for inactives: at the top dose activation, most hits filed as activators. actives 2.4% (n = 320,000). AID 485313; further: % of control where 0% means no effect; nearly all actives have a fitted effect of over 60% in size
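Cells: Huh7 expressing luciferase under the NPC1 promoter, 1500/well. Seeded 2 h, compound added, incubated 24 h at 37 °C. Luciferase reagent, 10 min ambient, then luminescence.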
SMN2 splice up: enhancers of SMN2 splice variant expression | HEK293 SMN2-luciferase splicing reporter, luminescence, 30-36 h | Potency, µM (doses to about 46.1 µM), for the others: at the top dose activity change, positive = activation, actives largely listed as activators | actives 2.8% (n = 210,000) | AID 1458; further: % of control where 0% means no effect; nearly all actives have a fitted effect of over 55% in size
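HEK293 cells carry an SMN2 minigene-luciferase reporter in which exon 7 inclusion puts luciferase in frame. Cells were seeded at 2000 cells/well, attached for 10-12 hours, then exposed to compounds for 30-36 hours at 37C before ONE-Glo luminescence.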
Luc counter: blocks Kinase-Glo luciferase, a counter-screen artifact | Q27757 | Kinase-Glo luciferase, ATP luminescence, 8 min | Potency, µM (top dose mostly 38.3 µM), without a hit: at the highest dose activity change, negative = inhibition, hits mostly inhibitors | actives 0.28% (n = 200,000) | AID 1379; further: on the % scale 0 is the no-effect control and ±100 the full control effect; nearly all actives have a fitted effect of over 60% in size
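Inhibition of Kinase-Glo luciferase light generation was assessed at 10 uM ATP in pH 7.2 imidazole buffer, with luminescence measured after eight minutes at ambient temperature.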
ELG1 genotox: inducers of genotoxicity in HEK293T ELG1-luciferase cells. HEK293T ELG1-luciferase reporter, luminescence, 16 h. Potency, µM (series often up to 46 µM), without a hit: at the highest dose activity change, positive = activation, hits mostly activators. actives 1.3% (n = 330,000); further: % of control where 0% means no effect; nearly all actives have a fitted effect of over 60% in size
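After overnight (16 hr) compound treatment at 37 °C, ELG1-luciferase HEK293T cells were lysed with ONE-Glo; luminescence quantified 30 min later at room temperature.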
* hit, by the source's call; ? = inconclusive; · = no result given; [ ] = dose if it differs, or a comment. Sampled rows, rich in hits. Any-hit rate of the full collection: about 7.3%. The call rests on the fitted dose curve; in most records, active means well fitted curve in the direction sought with a large enough effect; inconclusive means small, poorly fitted or top-dose-only effect, or another doubt; inactive means no such curve, though single readings can be large; an effect the other way counts as inactive or inconclusive. Potency means the concentration at half of the fitted maximal effect.

SMILES	Rab9 prom act	FLuc counter	NPC1 promoter act	SMN2 splice up	Luc counter	ELG1 genotox
O=C(Nc1ccc(Br)cc1)c1cnccn1	3.5µM*	?	?	22%	-9%	?
COc1ccc(-n2nc3cc(C)c(NC(C)=O)cc3n2)cc1	0.32µM*	0.6µM*	0.32µM*	1.6µM*	-2%	?
CCN(CC)S(=O)(=O)c1cccc(C(=O)N/N=C(\C)c2cccs2)c1	3.2µM*	11µM*	3.5µM*	11µM*	-2%	?
CSc1ncccc1C(=O)OCC(=O)c1ccccc1	0%	12µM*	1%	2%	-3%	4%
COc1cc(C(=O)N2CC(=O)Nc3ccc(C)cc3C2c2ccc(F)cc2)cc(OC)c1OC (stereo unspecified)	·	0%	·	-2%	·	·
COc1ccc(C2CC(=O)c3cc(-c4nc(-c5ccc(Cl)cc5)c(C)s4)c(=O)[nH]c3C2)cc1 (stereo unspecified)	·	-3%	·	-15%	·	·
CC1CCN(c2nnc(N)s2)CC1	1.3µM*	4.3µM*	2.2µM*	2.5µM*	-5%	?
O=C(N/N=C/c1ccco1)c1cc(-c2ccc3ccccc3c2)n[nH]1	1%	19µM*	-1%	-1%	-3%	3%
COc1cc(C(=O)NCC(c2ccc3c(c2)OCO3)N2CCOCC2)cc(OC)c1OC (stereo unspecified)	·	2%	·	·	·	·
O=C(Nc1ccccc1C(F)(F)F)c1cc2ccccc2o1	2.2µM*	3.4µM*	2.5µM*	·	·	10µM*
CCOc1ccc2oc(C(=O)NC(C)(C)CC)c(C)c2c1	2.5µM*	17µM*	?	?	-1%	?
CC1CCCN(CCCNC(=O)c2ccc3c(c2)N(Cc2cccc(Cl)c2)C(=O)c2ccccc2S3(=O)=O)C1 (stereo unspecified)	·	0%	·	·	·	·
COc1ccc(-c2c(C)nn3c(N4CCN(c5ccccc5)CC4)cc(C)nc23)cc1OC	·	-6%	·	11%	·	·
COc1cc(C)c(S(=O)(=O)Nc2ccccc2F)cc1C	-2%	3%	-1%	2.2µM*	0%	-6%
CC1Oc2ccccc2C=C1/C=N/NC(=O)[C@@H](C)NC(=O)OC(C)(C)C (stereo partly specified)	0%	-22%	-3%	·	·	-7%
COc1ccc2c(c1)OC/C(=C\c1ccc(OC)c(O)c1)C2=O	·	·	·	-26%	-7%	·
COc1cc(/C=N/NC(=O)c2cc(C3CC3)[nH]n2)ccc1O	-4%	?	-3%	·	·	-1%
Cc1cc(C)c(S(=O)(=O)Nc2ccc(-c3cn4ccccc4n3)cc2)c(C)c1	3%	?	-2%	11%	3%	-5%
CCOC(=O)c1ccc(NS(=O)(=O)c2cc3c(cc2C)n(C)c(=O)c(=O)n3C)cc1	·	-19%	·	·	·	·
CN(C)CC(C)(C)CNC(=O)c1ccc(-n2c(=O)c(=O)[nH]c3ccccc32)cc1	·	·	·	·	0%	·
CN(C)c1ccc(/C=N\Nc2ccccn2)cc1	0.63µM*	0.95µM*	0.89µM*	·	·	5.2µM*
CC(=O)Oc1ccccc1-c1nc(/C=C/c2ccccc2)no1	?	11µM*	2.8µM*	·	·	9.2µM*
c1ccc2c(c1)nnn2CN1CCOCC1	·	·	·	-26%[9.22 µM]	-1%[7.66 µM]	·
Cc1cccc(-c2cc3nc(C)cc(C)n3n2)c1	0.45µM*	6.7µM*	0.4µM*	·	-9%	?
COc1ccc(CNC(=O)c2ccncc2)cc1	7%	0%	0%	·	·	-4%
SMILES	Rab9 prom act	FLuc counter	NPC1 promoter act	SMN2 splice up	Luc counter	ELG1 genotox
Cc1ccccc1OCc1ccc(-c2nc(C#N)c(NCc3cccnc3)o2)o1	·	-17%	·	·	·	·
CC(C)Oc1ccccc1C1Nc2ccccc2C(=O)N1c1ccc2c(c1)OCCO2 (stereo unspecified)	1.1µM*	13µM*	0.79µM*	7.9µM*	-3%	?
O=C(O)c1ccc(N=Cc2c(O)ccc3ccccc23)cc1	3%	30µM*	2%	·	·	1%
COc1ccc2c(=O)c(OC)c(-c3ccccc3)oc2c1	·	·	·	-20%	-2%	·
ClC(=C\c1ccccc1)/C=N/N1CCN(c2ccccn2)CC1	?	?	3.2µM*	14µM*	-4%	9.2µM*
Cc1cccc(-c2nnc(SCCC(=O)O)o2)c1	·	11µM*	·	-15%	·	·
CNCC[C@H](Oc1ccccc1OC)c1ccccc1	·	·	·	-13%[20.6 µM]	-3%	·
C/C(=N\NC(=O)c1ccc(F)cc1)c1cccc(NC(=O)c2ccco2)c1	30%	4.8µM*	20%	3%	0%	2%
Cc1ccc(C(=O)NC(=S)Nc2cc(-c3nc4ccccc4s3)ccc2C)cc1	29%	9.5µM*	-3%	8%	-6%	?
O=[N+]([O-])c1ccccc1N/N=C\c1ccccc1F	2.8µM*	?	?	·	·	5.8µM*
COc1ccc(N2C(=O)c3ccccc3NC2c2ccc(OC)c(Cn3cc([N+](=O)[O-])cn3)c2)cc1 (stereo unspecified)	?	-4%	2.8µM*	·	·	6%
Cc1ccccc1-c1nc2ccccc2[nH]1	?	17µM*	?	11µM*	-23%	?
CCc1ccc(C(=O)c2c(N)c(-c3nc(-c4ccc5c(c4)OCO5)cs3)c3ccccn23)cc1	·	-8%	·	-5%	·	·
CCOc1ccccc1CNc1nc2nc(C)c(CC(=O)OC)c(=O)n2[nH]1	·	-18%	·	4%	·	·
C/C(=C\C(=O)c1ccc(C)o1)Nc1ccc2c(c1)OCO2	2.2µM*	4.8µM*	2.8µM*	27%	-4%	?
COC(=O)c1ccccc1NC(=O)c1ccc2c(c1)CCN2S(C)(=O)=O	·	-13%	·	-3%	·	·
NNc1ccc(Cc2ccc(Cl)cc2Cl)nn1	5%	-1%	-1%	-74%	-1%	19%
COC(=O)c1sc(N2C(=O)c3oc4ccc(C)cc4c(=O)c3C2c2ccc(O)c(OC)c2)nc1C (stereo unspecified)	·	-6%	·	-4%	·	·
Cc1ccc(CSc2nc3cccnc3n2Cc2ccc(C(=O)NCc3ccco3)cc2)cc1	·	0.6µM*	·	·	·	·
O=C(CSc1ncc(-c2ccccc2)nn1)NCc1ccco1	-6%	-1%	0%	·	0%	-3%
C/C(=N\NC(=O)c1c(Cl)cnn1C)c1cccc(NC(=O)c2ccc(C)cc2)c1	?	2.4µM*	?	·	·	4%
O=C(NC1CCCCC1)C(=O)c1c[nH]c2ccccc12	3.2µM*	11µM*	?	·	·	15µM*
CN(C)c1ncnc2c1ncn2C1OC(CO)C(O)C1O (stereo unspecified)	-3%	0%	-11%	5.6µM*	20%	9%
CCOc1ccc(C(=O)NCCCCNC(=O)c2ccc(OCC)cc2)cc1	?	?	3.5µM*	·	·	?
